Data as given in PubChem BioAssay AID2472 (National Center for Advancing Translational Sciences (NCATS), 2010).
The campaign covered roughly 290,000 compounds. About 2,000 (0.69%) were called active. The sample holds actives, similar compounds and a random draw of the others, so the mix is not that of the screen. A number with no mark means an inactive call. No stated cut-off is given here; in the data, active means activity change below about -30%; inactive means the rest, inconclusive results apart.

Assay: qHTS Assay for Inhibitors of Fructose-1,6-bisphosphate Aldolase from Giardia Lamblia: Coupling assay counterscreen
Details: coupling enzyme system counterscreen, AmpLite Red fluorescence; at 58.2 µM (top of the series)
Procedure, shortened: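 Final compound at 57.5 uM, incubated 10 min at RT with coupling enzyme reagent (glyceraldehyde-3-phosphate), then 20 min with substrate and AmpLite Red detection. Fluorescence read at 525/598 nm; tests interference with the coupling assay, not aldolase inhibition.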
On the % scale 0 is the no-effect control and ±100 the full control effect.

Compound	activity change, negative = inhibition
COc1ccc(N2CCN(C(C)=C3C(=O)c4ccccc4C3=O)CC2)cc1	-5.52%
CC(C)C1=CC2=CC[C@@H]3[C@](C)(CO)CCC[C@]3(C)C2CC1 (stereo partly drawn)	-1.26%
CCC(C)NC(=O)c1c(N)n(/N=C/c2cccs2)c2nc3ccccc3nc12 (stereo not drawn)	5.17%
CCOC(=O)c1ccccc1C(=O)N1CCOCCOCCOCC1	-0.445%
O=Cc1cn(-c2ccccc2)nc1-c1ccccn1	0.364%
CC1(OC(=O)C2CCCC2)C(=O)C=C2C=C(c3ccc(C#N)cc3)OC=C2C1=O (stereo not drawn)	-0.443%
COc1ccc2oc(=O)c(C(=O)NCc3ccccn3)cc2c1	-2.85%
COc1cccc(C(=O)CC(=O)C(=O)Nc2ccc([N+](=O)[O-])cc2C)c1	-0.191%
Cc1ccc(CNC(=O)C2(C(F)(F)F)C/C(=C\CCO)CCCO2)o1 (stereo not drawn)	3.8%
O=[N+]([O-])c1ccc(C=Nc2ccc(Cl)cc2Cl)s1	-32% (active)
COc1ccc(N2C(=O)c3ccccc3NC2c2ccc(OC)c(CN3CCOCC3)c2)cc1 (stereo not drawn)	-1.28%
Cc1ccc(/C=N/NC(=O)COc2ccccc2-c2ccccc2)cc1	0.851%
CCCc1cc(=S)n2c([nH]c3ccccc32)c1C#N	-7.83%
C#CCN1C(=O)C(O)(CC(=O)c2cc(OC)ccc2OC)c2ccccc21 (stereo not drawn)	2.24%
CCN(CC)CCn1c(N)c(S(=O)(=O)c2ccccc2)c2nc3ccccc3nc21	2.05%
Cc1cccc2c3c(ccc12)C1=C(C(=O)C3=O)C(C)CO1 (stereo not drawn)	-60.2% (active)
O=C(N/N=C/c1c[nH]c2ccccc12)c1ccccc1O	1.26%
CNC(=S)NNC(=O)c1oc2nc(-c3ccccc3)cc(-c3ccco3)c2c1N	-33.1% (active)
Cc1ccc(OCC(=O)Nc2ccccc2Sc2ccc(Cl)cc2)c([N+](=O)[O-])n1	-30.3% (active)
CCN1C(=S)N[C@@H](c2cccc(C(F)(F)F)c2)C(C(=O)OC)=C1C	2.17%
COC(=O)N/N=C/c1cn(CCCOc2ccc(C)cc2)c2ccccc12	-8.57%

Compound	activity change, negative = inhibition
O=C1C(Cl)=C(N2CCOCC2)C(=O)N1c1ccccc1	4.18%
CCN1C(=O)c2cccc3c(N)ccc1c23	-57.1% (active)
CCCCC/C=C\C/C=C\CCCCCCCCCC(=O)NCC(=O)O	1.59%
O=C(CN1C(=O)COc2ccccc21)NCCN1CCc2ccccc2C1	-31.2% (active)
Cc1ccc2cc3cc(C(=O)N4CCCCCC4)oc3nc2c1	-75.9% (active)
Cc1ccc(OCC(=O)NC(C)c2ccccc2)c([N+](=O)[O-])n1 (stereo not drawn)	0.28%
COc1ccc(/C=N/Nc2nc3ccccc3c(=O)[nH]2)cc1	0.889%
Cc1cc2c(c(=O)n1Cc1ccccc1)C1O[C@](CCCCN3C(=O)c4ccccc4C3=O)(Cc3ccccc31)O2	-1.41%
Cc1cc(C)cc(NC(=O)N2CCCCCCC2)c1	1.15%
COc1ccc(NC(=O)C2CCC(CNC(=O)[C@@H]3Cc4ccccc4CN3)CC2)cc1 (stereo partly drawn)	0.0857%
O=c1c2cc(Br)ccc2nc(-c2cccc(Cl)c2)n1O	-2.84%
CC(=O)NC1CCN(CC(=O)Nc2nccs2)CC1	-1.15%
COc1ccc(CC(=O)Nc2c(C(N)=O)oc3ccccc23)cc1	2.14%
Cc1cc2nc3c(=O)n(Cc4ccccc4)c(=O)[nH]c3nc2cc1N	-26.3%
CC(=O)N1CCc2c(sc(NC(=O)CCS(=O)(=O)c3ccccc3)c2C#N)C1	1.84%
CC(C)(C)OC(=O)NCCCC1=CC2=CC(=O)C(C)(OC(=O)c3ccco3)C(=O)C2=CO1 (stereo not drawn)	-0.316%
O=[N+]([O-])c1ccc(N/N=C/c2ccccc2)cc1	1.24%
CCN1CCN(c2sc(S(C)(=O)=O)nc2S(=O)(=O)c2ccc(Cl)cc2)CC1	1.03%
COC(=O)C(C(=O)OC)[C@@H](NC=O)c1ccccc1	1.57%
CCOc1cc(-c2cc(-c3ccc(NC(C)=O)cc3)nc(N)c2C#N)ccc1O	-0.764%
CCn1c(CNc2ccc(OC)cc2)nnc1SCC(=O)c1ccc(OC)cc1	-36.8% (active)

Compound	activity change, negative = inhibition
O=S(=O)(Nc1ccc2cn[nH]c2c1)c1ccccc1	-8.07%
COc1ccc(CN2CCCC(N3CCc4ccccc4C3)C2)c(O)c1 (stereo not drawn)	0.955%
CC[N+](C)(CC)CCC[n+]1c(-c2ccccc2)c2cc(N)ccc2c2ccc(N)cc21	-38.7% (active)
O=C(N/N=C/c1cccc(OC(=O)c2ccc([N+](=O)[O-])cc2)c1)c1cccnc1	0.693%
COc1cc(-c2c(-c3ccc4c(c3)OCO4)noc2C)ccc1F	4.94%
CC(c1ccccn1)N(C)C(=O)c1ccc2nc(Cc3cccc(Cl)c3)oc2c1 (stereo not drawn)	1.38%
O=C(NCc1ccco1)O[C@@H]1C(=O)c2cc(Br)ccc2O[C@H]1c1ccc2c(c1)OCO2	-0.223%
Cc1ccc(C(=O)N2CCCCCC2)cc1Br	0.385%
CN(C)c1ccc(NC(=O)CSc2n[nH]c(-c3ccco3)n2)cc1	0.0598%
Cc1cc(C)c(/C=C2\C(=O)Nc3ccccc32)[nH]1	-3.49%
CCOC(=O)C1=NO[C@@]2(C=C(Br)C(=O)[C@H]3O[C@H]32)C1	1.71%
Cc1ccccc1NC(=O)N1CCCC1C(=O)NCc1ccccc1 (stereo not drawn)	2.24%
Nc1nc2c(nc(Cl)n2C2OC(CO)C(O)C2O)c(=O)[nH]1 (stereo not drawn)	1.07%
Cc1ccc(C(=O)N(CC(=O)NC2CCCC2)c2ccc(F)cc2)s1	-3.12%
CCOC(=O)C1=C(c2ccc(OC)cc2)C(=O)c2ccccc2C1=O	-63.5% (active)
COc1cccc(-c2coc3cc4oc(=O)c(CC(=O)O)c(C)c4cc23)c1	12.3%
CC(C)CCC(C)NC(=O)c1ccc2nccnc2c1 (stereo not drawn)	2.87%
O=c1ccc2cc(S(=O)(=O)Nc3ccccc3F)ccc2o1	2.93%
COc1ccc(CC(=O)NCC(=O)N/N=C/c2cc(Br)ccc2OC)cc1	-33.8% (active)
N#Cc1cccc(NC(=O)CN2CCCCCC2)c1	0.599%
COc1cc2c(C(=O)N3CCN(C)CC3)c(CSc3ccccc3)n(C)c2cc1Br	1.25%

Compound	activity change, negative = inhibition
COCCNC(=O)Nc1ccc2nc(-c3ccco3)c(-c3ccco3)nc2c1	-35% (active)
COCc1cc(C)n(CC(=O)NCC2CCCO2)c(=O)c1C#N (stereo not drawn)	0.717%
CCOc1ccc(C(c2c(C)[nH][nH]c2=O)c2c(C)[nH][nH]c2=O)cc1OCC	-13.2%
CCOC(=O)C1=C(C(=O)OCC)C(C(=O)OCC)N(S(=O)(=O)C(F)(F)F)c2ccccc21 (stereo not drawn)	0.565%
O=C(NCc1ccccc1Cl)c1ccc2c(=O)n(CC3CCCO3)c(=S)[nH]c2c1 (stereo not drawn)	2.3%
CCN(CC)c1ccc2cc(C(N)=O)/c(=N\NC(=O)c3ccncc3)oc2c1	-7.4%
COc1ccc(C=Nc2cccc3ncccc23)cc1	-34.4% (active)
O=c1o[nH]c(-c2ccccc2)c1N=Nc1c(F)cccc1Cl	5.04%
C=CCc1ccccc1OCC(=O)N/N=C/c1ccccc1OCC	-30.1% (active)
CN(CCOc1ccccc1)C(=O)c1cc(COc2c(F)cccc2F)on1	-0.542%
COC(=O)c1cc2c(ccn2C)n1C	-5.9%
Cc1oc2c(c1C(=O)N1CCOCC1)C(=O)c1ccccc1C2=O	-40.8% (active)
O=C(Nc1ccccc1N1CCOCC1)c1ccc(OCc2cscn2)cc1	-3.06%
COc1ccc(N2CCN(C(=O)CCSCc3ccccc3F)CC2)cc1	2.76%
Oc1ccc2ccccc2c1C=Nc1ccccc1	-34.9% (active)
Oc1cc2c(cc1O)CN(C(=S)NCCc1ccc(Cl)cc1)CCC2	-10.5%
O=C(CN1C(=O)COc2ccccc21)Nc1ccc(F)cc1	-7.46%
O=c1[nH]c2ccccc2n2c(-c3ccccc3)nnc12	-62.8% (active)
COc1ccc(NC(=O)CCn2ccnc2)c(OC)c1	5.46%
COc1cccc(CNC(=O)CCC2CCCN(Cc3ccc(OC(F)F)cc3)C2)c1 (stereo not drawn)	5.02%
